Results filed as inconclusive are left out. Unmarked numbers belong to inactive results. The source made the active and inactive calls. The call rests on the fitted dose curve; in most records, active means well fitted activation curve with a large enough effect in the main read-out, with a control signal flat (not every such curve was filed as active); inconclusive means small, poorly fitted or top-dose-only effect, or effect the other way, or a change in a side signal; inactive means flat fitted curve, though single readings scatter. Residues, ends and D or L forms follow the SMILES beside them. *: point of attachment. Cbz = O=C(OCc1ccccc1)*
What follows are molecules tested against 3',5'-cyclic-AMP phosphodiesterase 4B (Homo sapiens) (UniProt Q07343) (assay: qHTS Assay for Inhibitors of PDE-IV (AID 607; on activation (PDE inhibition): % of control where 0% means no effect)). Conditions: HEK293 ACTOne CNG channel cells, membrane potential fluorescence; series mostly up to 22.9 µM; activation (PDE inhibition): at the top concentration.
Chain of 3',5'-cyclic-AMP phosphodiesterase 4B (Homo sapiens) (Q07343 whole entry, looked up): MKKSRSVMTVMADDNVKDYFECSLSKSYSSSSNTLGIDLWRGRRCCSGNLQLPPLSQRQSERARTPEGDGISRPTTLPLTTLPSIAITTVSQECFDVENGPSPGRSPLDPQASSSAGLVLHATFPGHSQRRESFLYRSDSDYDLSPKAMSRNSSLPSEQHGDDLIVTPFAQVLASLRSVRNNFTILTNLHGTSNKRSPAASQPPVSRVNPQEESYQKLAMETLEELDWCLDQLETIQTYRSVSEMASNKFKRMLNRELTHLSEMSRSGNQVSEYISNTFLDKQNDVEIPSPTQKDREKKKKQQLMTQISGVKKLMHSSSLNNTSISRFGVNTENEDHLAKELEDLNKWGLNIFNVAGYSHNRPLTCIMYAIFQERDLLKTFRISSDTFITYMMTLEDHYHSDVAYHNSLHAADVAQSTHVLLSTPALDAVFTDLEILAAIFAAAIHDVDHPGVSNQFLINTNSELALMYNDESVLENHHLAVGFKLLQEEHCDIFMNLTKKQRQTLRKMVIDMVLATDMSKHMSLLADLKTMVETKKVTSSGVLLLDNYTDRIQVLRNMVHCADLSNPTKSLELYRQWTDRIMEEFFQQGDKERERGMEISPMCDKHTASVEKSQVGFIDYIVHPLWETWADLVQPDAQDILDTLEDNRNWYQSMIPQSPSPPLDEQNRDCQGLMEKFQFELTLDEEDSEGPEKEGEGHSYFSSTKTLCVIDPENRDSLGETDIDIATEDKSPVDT
In short: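 Live HEK293 cells with a modified cyclic nucleotide-gated (CNG) channel report intracellular cAMP via membrane-potential dye fluorescence (ex 535/em 590 nm). Endogenous PDE-IV was targeted. Compounds were tested at up to 22.9 uM final; RO 20-1724 100 uM served as control.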
For `O=C(O)Cc1ccc(O)c(O)c1`, the “activation (PDE inhibition)” value was -1.37%. With `CN(C)S(=O)(=O)c1ccc2c(c1)/C(=C/c1cc3c([nH]1)CCCC3)C(=O)N2` the “activation (PDE inhibition)” value was -14.7%. For `CC(N)=O`, the “activation (PDE inhibition)” value was -15%. In the case of `O=c1onc2cnc3ccccc3n12`, the Potency is reported as “inactive”. With `Cc1ccc2c(c1)C(N1CCN(C)CC1)=Nc1cccnc1N2` the “activation (PDE inhibition)” value was 0.202%. With `N#Cc1cc2nc(O)c(O)nc2cc1[N+](=O)[O-]` the “activation (PDE inhibition)” value was -2.44%. With `N#C/C(=C\c1ccc(O)c(O)c1)C(=O)NCCc1ccccc1` the “activation (PDE inhibition)” value was -2.69%. For `O=C(O)c1ccccc1Nc1cccc(OCc2ccc3ccccc3n2)c1`, the “activation (PDE inhibition)” value was -3.99%. For `Cc1nc(N=Nc2ccc(C(=O)O)cc2)c(COP(=O)(O)O)c(C=O)c1O`, the “activation (PDE inhibition)” value was 4.54%. In the case of `O=[N+]([O-])c1cccc2c(Br)[nH]nc12`, the “activation (PDE inhibition)” value is reported as -21.1%. With `O=[N+]([O-])c1cccc2cn[nH]c12` the Potency was “inactive”. In the case of `O=C(O)C1=CCNCC1`, the Potency is reported as “inactive”. For `CC(=O)N[C@@H](Cc1c[nH]c2ccccc12)C(=O)OCc1cc(C(F)(F)F)cc(C(F)(F)F)c1`, the Potency was “inactive”. `N[C@H](C(=O)O)c1cc(O)cc(O)c1` was tested, and the Potency was “inactive”. `NC(=O)c1ccccc1` was tested, and the “activation (PDE inhibition)” value was -3.45%. `Fc1ccc(CN(C2=NCCN2)c2c(Cl)cccc2Cl)cc1` was tested, and the “activation (PDE inhibition)” value was -5.33%. In the case of `CCCc1c(OCCCOc2ccc(OCC(=O)O)cc2)ccc(C(C)=O)c1O`, the “activation (PDE inhibition)” value is reported as 3.05%. For `Cc1cccc(C(=O)NCN2CCN(c3ccccc3C#N)CC2)c1`, the Potency was “inactive”. For `NC(=O)CNCCC(c1ccccc1)c1ccccc1`, the “activation (PDE inhibition)” value was 17.6%. For `CCCCOC(=O)NS(=O)(=O)c1sc(CC(C)C)cc1-c1ccc(Cn2c(CC)nc3c(C)cc(C)nc32)cc1`, the “activation (PDE inhibition)” value was 22.1%. In the case of `CNc1cc(NS(=O)(=O)c2ccc(N)cc2)nc(NC)n1`, the “activation (PDE inhibition)” value is reported as -0.91%. In the case of `CCc1ccc2c(-c3cccc(Cl)c3)nc(=O)n(CC)c2n1`, the Potency is reported as 12 nM (active). With `CNCCNS(=O)(=O)c1cccc2cnccc12` the “activation (PDE inhibition)” value was 1.9%. For `COc1ccc(CCN(C)CCc2ccc(OC)c(OC)c2)cc1OC`, the “activation (PDE inhibition)” value was -0.498%. With `O=C(O)c1ccccc1Nc1ccccc1` the “activation (PDE inhibition)” value was -9.04%. For `COc1ccccc1N1CCN(CCCCN2C(=O)c3ccccc3C2=O)CC1`, the Potency was “inactive”. For `COc1ccccc1N1CCN(CCN(C(=O)c2ccc(F)cc2)c2ccccn2)CC1`, the “activation (PDE inhibition)” value was 5.12%. For `CC(=O)C(C)=O`, the “activation (PDE inhibition)” value was 0.044%. `O=S(=O)(c1cccc2c(Cl)cccc12)N1CCCNCC1` was tested, and the “activation (PDE inhibition)” value was -0.448%. With `c1ccc2nc(C3=NCCN3)ccc2c1` the Potency was “inactive”. In the case of `CCN(CC)CCCCCCCCOC(=O)c1cc(OC)c(OC)c(OC)c1`, the “activation (PDE inhibition)” value is reported as 15.6%. `CC1CCN(CC[C@H]2CCCN2S(=O)(=O)c2cccc(O)c2)CC1` was tested, and the “activation (PDE inhibition)” value was -29.9%. For `NCCCCN=C(N)N`, the “activation (PDE inhibition)” value was 10.5%. With `O=C(O)C1=CCCNC1` the “activation (PDE inhibition)” value was 2.2%. In the case of `CC(C)[C@H](NC(=O)OCc1ccccc1)C(=O)N[C@H](C=O)Cc1ccccc1` (Cbz-Val-Phe-aldehyde), the “activation (PDE inhibition)” value is reported as 0.904%. `COc1ccc(NC(=O)c2ccc(-c3ccc(-c4noc(C)n4)cc3C)cc2)cc1N1CCN(C)CC1` was tested, and the “activation (PDE inhibition)” value was 19.2%. With `NOCC(=O)O` the “activation (PDE inhibition)” value was -30.3%.

Reference: PubChem BioAssay (NCATS)
Potency means the concentration at half of the fitted maximal effect.
